Compounds with a hit are over-represented: about 10% of the library has one in this group of screens.
3T3 cytotox: kills NIH 3T3 cells | NIH 3T3 viability, CellTiter-Glo ATP luminescence, 48-72 h | Potency, µM (doses to about 96.7 µM), without a hit: top-dose activity change, negative = cytotoxicity, hits mostly inhibitors | 4.3% of 94,000 active; further: on the % scale 0 is the no-effect control and ±100 the full control effect; nearly all actives have a fitted effect of over 55% in size
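NIH 3T3 cells at 400 cells/well received 23 nL of compound by pintool and were incubated 48 or 72 h at 37 °C. Viability was read as ATP-coupled CellTiter-Glo luminescence.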
GPT2 inhibitor: blocks human glutamate pyruvate transaminase 2; Q8TD30; Recombinant GPT2, coupled pyruvate oxidase/HRP Amplex Red fluorescence; Potency, µM (doses to about 57.7 µM), for the others: top-dose activity change, negative = inhibition, most hits filed as inhibitors; 0.25% of 100,000 active; AID 1671188; further: on the % scale 0 is the no-effect control and ±100 the full control effect; nearly all actives have a fitted effect of over 60% in size
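Fluorescence of coupled pyruvate oxidase/HRP/Amplex Red system (50uM Amplex, 30 min, dark) reports pyruvate formed by GPT2. Enzyme reaction: 10ng/uL GPT2, 2mM L-alanine, 250uM a-KG, 30 min room temperature, pH 7.5; 50uM AOA control.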
HEK cytotox: kills HEK 293 cells; Potency, µM (series often up to 115 µM), for inactives: top-dose activity change, negative = cytotoxicity, hits mostly inhibitors; HEK 293 viability, ATP luminescence (CellTiter-Glo), 48-72 h; AID 1345083; 6.6% of 94,000 active; further: on the % scale 0 is the no-effect control and ±100 the full control effect; nearly all actives have a fitted effect of over 60% in size
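Viability of HEK 293 cells, plated at 250 cells/well, was judged by cellular ATP after compound treatment for 48 or 72 hr. Luminescence was imaged 10 min after CellTiter-Glo addition at room temperature.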
NPR1 antag: blocks ANP-stimulated signaling of human Npr1 receptor | P16066 | HEK293 hNpr1 GloSensor cGMP, ANP-stimulated luminescence | Potency, µM (highest dose often 46.3 µM), for inactives: at the highest dose activity change, negative = inhibition, actives largely listed as inhibitors | 1.6% of 76,000 active | AID 1347048; calls by dose curve; further: on the % scale 0 is the no-effect control and ±100 the full control effect; nearly all actives have a fitted effect of over 60% in size
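HEK293 cells stably expressing human Npr1 and cGMP GloSensor pGS-40F, loaded 2 h with 2% GloSensor reagent, given compound 30 min at room temperature. Luminescence read before and 20 min after 0.1 nM hNppA.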
FLuc inh: blocks purified firefly luciferase enzyme activity. 2.5% of 76,000 active. Potency, µM (series often up to 115 µM), actives largely listed as inhibitors. purified P. pyralis luciferase, luminescence, biochemical. P08659; further: on the % scale 0 is the no-effect control and ±100 the full control effect; nearly all actives have a fitted effect of over 65% in size
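Inhibitors were tested against purified firefly luciferase in a biochemical, low-substrate format (both substrates at 10uM) and luminescence measured with a CCD imager.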
NPR1 antag cnf: hNpr1 antagonism, confirmation assay; 76% of 1,400 active; shares compounds with NPR1 antag; HEK293 hNpr1 cGMP GloSensor luminescence, ANP-stimulated; AID 1347044; Potency, µM (top dose mostly 57.6 µM), without a hit: at the highest dose activity change, negative = inhibition, hits mostly inhibitors; calls by dose curve; further: nearly all actives have a fitted effect of over 70% in size
Npr2 selectivity: selectivity test of Npr1 antagonists against human Npr2 | shares compounds with NPR1 antag | HEK293 hNpr2 GloSensor cGMP luminescence, CNP-stimulated | Potency, µM (doses to about 57.6 µM), for inactives: at the top dose activity change, negative = inhibition, hits mostly inhibitors | 67% of 1,400 active; calls by dose curve; further: nearly all actives have a fitted effect of over 70% in size
Target sequence (P20594 whole entry, looked up): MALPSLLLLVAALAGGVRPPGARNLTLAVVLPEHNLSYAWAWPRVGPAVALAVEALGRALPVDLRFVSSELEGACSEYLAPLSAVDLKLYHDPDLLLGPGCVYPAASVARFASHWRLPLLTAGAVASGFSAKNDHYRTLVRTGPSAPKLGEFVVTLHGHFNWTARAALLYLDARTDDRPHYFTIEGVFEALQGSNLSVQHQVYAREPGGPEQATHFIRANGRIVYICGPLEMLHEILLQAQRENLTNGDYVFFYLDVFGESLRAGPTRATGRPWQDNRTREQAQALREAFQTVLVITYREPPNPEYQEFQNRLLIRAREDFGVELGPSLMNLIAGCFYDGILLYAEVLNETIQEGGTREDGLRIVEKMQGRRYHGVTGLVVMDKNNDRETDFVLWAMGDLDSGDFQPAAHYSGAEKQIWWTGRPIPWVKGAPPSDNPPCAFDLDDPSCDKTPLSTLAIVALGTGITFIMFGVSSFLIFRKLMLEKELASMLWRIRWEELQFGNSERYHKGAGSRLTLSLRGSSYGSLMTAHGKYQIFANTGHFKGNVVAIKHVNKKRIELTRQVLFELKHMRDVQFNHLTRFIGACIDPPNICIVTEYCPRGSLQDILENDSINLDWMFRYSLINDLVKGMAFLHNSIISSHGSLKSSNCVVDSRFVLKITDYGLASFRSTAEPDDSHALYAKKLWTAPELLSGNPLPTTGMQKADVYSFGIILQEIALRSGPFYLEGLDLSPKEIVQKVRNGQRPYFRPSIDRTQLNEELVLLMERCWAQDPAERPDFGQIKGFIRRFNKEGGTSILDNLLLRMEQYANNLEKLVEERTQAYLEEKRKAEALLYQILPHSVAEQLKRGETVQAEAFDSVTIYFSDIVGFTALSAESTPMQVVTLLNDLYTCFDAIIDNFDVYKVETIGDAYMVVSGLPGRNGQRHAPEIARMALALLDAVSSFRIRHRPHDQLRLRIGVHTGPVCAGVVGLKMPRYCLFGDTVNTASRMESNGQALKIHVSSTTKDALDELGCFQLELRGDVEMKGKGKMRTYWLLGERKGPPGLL
FLuc inh counter: inhibits firefly luciferase, false Npr1 antagonist flag; shares compounds with NPR1 antag; purified FLuc enzyme, luminescence, Km substrate; Potency, µM (series often up to 57.6 µM), without a hit: at the highest dose activity change, negative = inhibition, hits mostly inhibitors; 0.7% of 1,400 active; AID 1347047; further: 0% is about no effect
GloSensor ctrl: control cell line activity, Npr1 antagonist counter-screen; shares compounds with NPR1 antag; HEK293 GloSensor cGMP, SNP-stimulated, luminescence; Potency, µM (series often up to 57.6 µM), for inactives: at the top dose activity change, negative = inhibition, hits mostly inhibitors; 69% of 1,400 active; calls by dose curve; further: on the % scale 0 is the no-effect control and ±100 the full control effect; nearly all actives have a fitted effect of over 70% in size
* = called active by the depositor; i = inactive; u = inconclusive; x = no result shown; ! = a repeat was not active; [ ] = dose if it differs, or a comment. Unless noted, the call rests on the fitted dose curve; in most records, active means well fitted curve in the direction sought with a large enough effect; inconclusive means small, poorly fitted or top-dose-only effect, or another doubt; inactive means no such curve, though single readings can be large; an effect the other way counts as inactive or inconclusive. Potency means the concentration at half of the fitted maximal effect.

SMILES	3T3 cytotox	GPT2 inhibitor	HEK cytotox	NPR1 antag	FLuc inh	NPR1 antag cnf	Npr2 selectivity	FLuc inh counter	GloSensor ctrl
Cc1nn2c(c1-c1cccnc1N1CCOCC1)N(C(=O)Cc1cccc(Cl)c1)CCC2	u	1%	4%	-21%	i	-27%	u	0%	7%
CC(=O)N1CCN(C(=O)[C@@]23CCCC[C@H]2N(CCC(C)C)C(=O)CC3)CC1	-9%	u	u	-2%	i	x	x	x	x
CCOc1ccc2c(n1)CCN(C(=O)c1nn(C)c3ccccc13)C2	-13%	i	-5%	5%	i	x	x	x	x
COCCNC(=O)[C@H]1C[C@H](Oc2ccccc2)CN1Cc1cccnc1	i	-16%	i	2%	i	x	x	x	x
Cc1ccc(C2=NC3(CCN(C(=O)c4cc(F)ccc4F)CC3)ON2)cc1	u	3%	u	-6%	i	x	x	x	x
O=[S+]([O-])(c1ccc(C(F)(F)F)cc1)N1CCC2(CC1)CC(c1cccc(C(F)(F)F)c1)=NO2	-15%	x	u	x	x	x	x	x	x
CN(C(=O)[C@@H]1C[C@H](c2ccc(F)cc2)N([S+](=O)([O-])C2CC2)C1)c1ccccc1	u	2%[88.5 µM]	u	-11%[70.6 µM]	i	x	x	x	x
COc1ccc(C(=O)N2CCC[C@H](n3c(=O)n(CC4CC4)c4cccnc43)C2)c(OC)c1	-42%	-29%	u	x	x	x	x	x	x
Cc1nn(-c2ccccc2)c2c1C(C(C)C)N(C1CN(C(=O)C3CC3)C1)C2=O (centres undefined)	-24%	x	-9%	x	x	x	x	x	x
CN(Cc1cccnc1)c1ccc2ncc(Nc3cc(F)cc(N4CCOCC4)c3)n2n1	28µM*	u	u	u	i	35µM*	u	-11%[86.2 µM]	u
COCCNC(=O)c1nc2sccn2c1-c1ccncc1	-8%[138 µM]	i	-28%[172 µM]	x	x	x	x	x	x
COc1cc(OC)cc(C(=O)N2CCC(Cc3nc(-c4ccc(F)cc4)no3)CC2)c1	u	i	32µM*	13µM*	i	15µM*	22µM*	0%	15µM*
CC(=O)N1CCC(Cc2ccc(C(=O)NC3CCN(Cc4ccccc4)CC3)cc2)CC1	u	5%	u	11µM*	i	24µM*	u	1%	24µM*
CN1CCC(NC(=O)C2(C)CCCc3cnc(NCc4ccccc4)nc32)CC1 (centres undefined)	-28%[138 µM]	i	u	0%[70.6 µM]	i	x	x	x	x
N#Cc1ccc(CN2CCC3(CC2)CC(c2cccnc2)=NO3)cc1	-20%[138 µM]	i	79µM*	22µM*	i	20µM*	22µM*	1%[86.2 µM]	18µM*
COc1ccc(NC(=O)N[C@H]2CO[C@H]3[C@@H]2OC[C@@H]3n2cc(CC3CCCCC3)nn2)cc1	-26%	-5%	-10%	7%	i	x	x	x	x
Oc1ccc(-c2nc(C3CC3)nc3c2CCN(Cc2cccc4ccccc24)CC3)cc1	u	-10%	18µM*	-24%	i	-27%[86.2 µM]	u	2%[86.2 µM]	-32%[86.2 µM]
COc1ccc(NC(=O)N2Cc3[nH]cnc3C[C@H]2c2nc(-c3ccc4ccccc4c3)no2)cc1	u	i	u	-5%	i	x	x	x	x
CC(C)C[C@@H]1N[C@H](C(=O)NCCN2CCOCC2)Cc2cn(Cc3ccccn3)c3cccc1c23	u	i	u	-8%	i	x	x	x	x
O=c1[nH]c(C2CCN(Cc3cccc(-c4cccs4)c3)CC2)nc2ccc(F)cc12	28µM*	0%	22µM*!	u	i	-27%	u	1%	u
CCc1ccc(CN2CCC(O)(Cc3cc(-c4cccc(OC)c4)no3)CC2)o1	u	i	u	-23%	i	-28%	-21%	-1%	u
CCOC(=O)C1(Cc2ccc(Cl)cc2)CCN(C(=O)c2cc(C)oc2C)CC1	25µM*	i	20µM*	13µM*	i	22µM*	22µM*	-6%	19µM*
COc1ccc(C(=O)N2CCC3(CC2)N=C(c2ccc(Br)cc2)NO3)cc1OC	-24%	i	u	10µM*	i	6.9µM*	11µM*	-1%	6.9µM*
COCc1nc(C2CCN(S(=O)(=O)c3ccc(C#N)cc3)C2)no1 (centres undefined)	-14%	3%	u	-4%	i	x	x	x	x
COCCCNC(=O)C1CCCCN1Cc1ccc(-c2ccsc2)cc1 (centres undefined)	u	4%	u	x	x	x	x	x	x
SMILES	3T3 cytotox	GPT2 inhibitor	HEK cytotox	NPR1 antag	FLuc inh	NPR1 antag cnf	Npr2 selectivity	FLuc inh counter	GloSensor ctrl
O=C(c1cccc(Br)c1)N1CCN(c2cc(-c3cccs3)[nH]n2)CC1	u	i	u	-30%	i	u	u	-2%	-11%
COc1ccc(CCC(=O)N2CCCC(n3cc(-c4nc(-c5ccccc5)no4)nn3)C2)cc1 (centres undefined)	u	i	u	13µM*	u	24µM*	24µM*	12µM*	24µM*
COc1ccc(C(=O)N2CCC(c3nn(C)c(=O)n3Cc3ccccc3)CC2)cc1F	-22%	-7%	2%	x	x	x	x	x	x
Cc1ccc(CN2CC[C@H](c3nc4ccc(C)cc4[nH]3)C2)cc1	u	i	u	-14%[70.6 µM]	i	x	x	x	x
Cc1ccc(NC(=O)C2CCN(c3cc(C(F)(F)F)ncn3)CC2)cc1F	u	i	u	5µM*	i	6.9µM*	11µM*	5%	6.1µM*
O=C(NC1CCN(Cc2ccccc2)CC1)c1cc2n(n1)CC(c1ccc(Cl)cc1)OC2 (centres undefined)	u	-7%	u	10µM*	i	19µM*	17µM*	4%	12µM*
O=C(NC1CCCCC1)O[C@@H]1CO[C@H]2[C@@H]1OC[C@@H]2n1nnnc1Sc1ncccn1	-8%[174 µM]	i	-11%[172 µM]	6%[70.6 µM]	i	x	x	x	x
